Screening results: PubChem, several laboratories
Only some compounds are listed: those with a hit (about 27% of all), similar ones and a draw of the others.
CYP2C19 inhib – human CYP2C19 inhibition. P33261. CYP2C19 Supersomes, luciferin-H EGE luminescence, 30 min. inhibition, % at 5 µM. 96,000 compounds, 21% hits;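 active = CYP2C19 inhibition above a set limit at 5 µM in the primary screen, cut at about 50% in these data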;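 also: plate controls were negative control wells for no effect and 2.5 mM tranylcypromine positive control for full effect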
CYP2C9 inh – inhibitors of human CYP2C9; P11712; CYP2C9 Supersomes, luciferin-H conversion, luminescence; inhibition, % at 5 µM; 96,000 compounds, 20% hits; AID 777;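 active = blocking of liver enzyme CYP2C9 beyond about 50% at 5 µM, limit read from the data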
Target sequence (P11712 whole entry, looked up): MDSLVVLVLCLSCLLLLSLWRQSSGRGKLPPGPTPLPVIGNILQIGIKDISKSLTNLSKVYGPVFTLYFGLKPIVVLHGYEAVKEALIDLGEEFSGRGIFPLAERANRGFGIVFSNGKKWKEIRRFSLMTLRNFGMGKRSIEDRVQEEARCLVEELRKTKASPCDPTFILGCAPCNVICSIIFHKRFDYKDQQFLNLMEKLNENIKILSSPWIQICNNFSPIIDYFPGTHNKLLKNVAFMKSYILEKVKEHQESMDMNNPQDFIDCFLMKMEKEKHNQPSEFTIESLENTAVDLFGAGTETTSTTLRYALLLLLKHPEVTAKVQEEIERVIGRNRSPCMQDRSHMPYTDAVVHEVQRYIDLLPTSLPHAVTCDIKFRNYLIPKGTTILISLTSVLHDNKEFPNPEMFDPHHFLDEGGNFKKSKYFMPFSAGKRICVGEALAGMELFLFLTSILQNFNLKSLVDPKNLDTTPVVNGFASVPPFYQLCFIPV
sEH activator – soluble epoxide hydrolase (human) activation; P34913; purified human sEH enzymatic activity, activator screen; activation, % at 2 µM; 91,000 compounds, 0.04% hits; AID 717; in the data active = activation above about 37%
CYP2C9 activ – activators of human CYP2C9 | recombinant CYP2C9, luciferin-H conversion, luminescence; stronger effect = higher value; factor 1 = untreated enzyme, 0 = blocked | P11712 | 96,000 compounds, 1.4% hits | activation factor at 5 µM;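 active = activation factor of 2 or more for CYP2C9 at a 5 µM dose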;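 also: 0 = sulfaphenazole-blocked wells and 1 = vehicle-only wells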
sEH inhibitor – inhibitors of human soluble epoxide hydrolase | 91,000 compounds, 0.34% hits | P34913 | AID 707 | recombinant human sEH enzymatic activity assay | inhibition, % at 2 µM; in the data active = inhibition above about 80%
CYP2C19 activ – activators of human cytochrome P450 2C19 | AID 1025 | activation factor at 5 µM | 96,000 tested, under 10 active | recombinant CYP2C19, luciferin-H EGE luminescence; stronger effect = higher value; 0 = fully inhibited enzyme, 1 = untreated enzyme;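 active = activation factor of at least 2 at 5 µM in the primary screen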;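 also: 0 = wells with 2.5 mM tranylcypromine and 1 = vehicle-only wells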
* marks the source's active call; other numbers are inactive results; . = no result given.

SMILES | CYP2C19 inhib | CYP2C9 inh | sEH activator | CYP2C9 activ | sEH inhibitor | CYP2C19 activ
CCOC(=O)N1CCC(N2C(=O)c3ccccc3C2Nc2cc(C(=O)OC)cc(C(=O)OC)c2)CC1 (centres undefined) | 73* | 66* | -3 | 0.3 | 2 | 0.3
CCn1c(=O)c2cc(S(=O)(=O)NC3CCCCC3)ccc2n(CC)c1=O | 49 | 53* | 5 | 0.5 | -8 | 0.5
CCOc1ccc(CCNS(=O)(=O)c2c(C)n[nH]c2C)cc1OCC | 8 | 20 | . | 0.8 | . | 0.9
Cc1ccc(-c2c(C)n([O-])c3c([n+]2=O)CCCC3)o1 | 19 | 14 | 3 | 0.9 | 1 | 0.8
Cc1nn(C)c(Oc2cccc(Cl)c2)c1C(=O)Nc1ccc(F)cc1 | 40 | 10 | 25 | 0.9 | -22 | 0.6
O=C1CC(SCc2nc3ccccc3[nH]2)C(=O)N1c1ccc(F)c(Cl)c1 (centres undefined) | 52* | 32 | -7 | 0.7 | 4 | 0.5
O=C1CCCC2=C1C(c1cccs1)n1nc(SCc3ccccc3F)nc1N2 (centres undefined) | . | . | -4 | . | 3 | .
C/C(N)=C(/C#N)C(=O)COC(=O)c1cc(C)n(-c2ccc(F)cc2)c1C | 59* | 42 | -6 | 0.6 | 7 | 0.4
Cn1c(=O)c2c(nc(Br)n2CCSc2nnnn2-c2ccccc2)n(C)c1=O | 40 | 20 | 9 | 0.8 | -6 | 0.6
c1ccc(-c2nn3c(C4COc5ccccc5O4)nnc3s2)cc1 (centres undefined) | . | . | 10 | . | -7 | .
O=C(CSc1ncn[nH]1)Nc1ccccc1C(=O)O | -5 | 1 | 0 | 1 | 2 | 1
C=CCc1ccccc1OCC(O)CN1CCN(c2ccccc2F)CC1 (centres undefined) | 66* | 55* | 6 | 0.5 | -6 | 0.3
Cc1ccc(S(=O)(=O)NCCNc2ccc([N+](=O)[O-])cc2C(F)(F)F)cc1 | 49 | 77* | 9 | 0.2 | -9 | 0.5
Cc1cc(C)c(-n2c(O)c(C=NCCN3CCOCC3)c(=O)[nH]c2=O)c(C)c1 | -14 | -17 | 4 | 1.2 | -6 | 1.1
COc1cc(NC(=O)CN2CCN(S(=O)(=O)c3ccc(C(C)C)cc3)CC2)cc(OC)c1 | 74* | 30 | -7 | 0.7 | 9 | 0.3
Cc1ccc(C)n1CCN1CCN(CC(=O)Nc2cc(C(F)(F)F)ccc2Cl)CC1 | 16 | 45 | 1 | 0.6 | -1 | 0.8
C=CCNC1=C(Cl)C(=O)N(c2cccc(Cl)c2Cl)C1=O | 90* | 47 | 12 | 0.5 | -13 | 0.1
COc1ccc(C(C)=O)cc1COC(=O)c1cnc(C)cn1 | 24 | 18 | -6 | 0.8 | 8 | 0.8
O=S(=O)(Nc1cccnc1)c1ccc2c(c1)OCCO2 | 58* | 14 | 3 | 0.9 | 0 | 0.4
CCOC(=O)CC1(c2ccccc2)CCOC(C)(C)C1 (centres undefined) | 87* | 34 | -2 | 0.7 | 5 | 0.1
O=S(=O)(NCc1ccc(F)cc1)c1cccc(S(=O)(=O)N2CCOCC2)c1 | 49 | 47 | -20 | 0.5 | 18 | 0.5
COC(=O)C1ON2OC(C(=O)OC)C(C(=O)OC)C2C1CC(C)=O (centres undefined) | -2 | 2 | 8 | 1 | -8 | 1
O=C1CC(SCc2nc3ccccc3[nH]2)C(=O)N1c1ccc(Cl)cc1 (centres undefined) | 32 | 25 | -4 | 0.8 | 3 | 0.7
Cc1ccc2cc(C(c3nnnn3C3CCCC3)N(Cc3ccccc3)Cc3ccco3)c(=O)[nH]c2c1 (centres undefined) | 24 | 35 | . | 0.7 | . | 0.8
O=C(O)CC(NC(=O)OCc1ccccc1)c1ccc(Br)cc1 (centres undefined) | 11 | 30 | -4 | 0.7 | 6 | 0.9
SMILES | CYP2C19 inhib | CYP2C9 inh | sEH activator | CYP2C9 activ | sEH inhibitor | CYP2C19 activ
CCCCC(c1nnnn1C1CCCC1)N1CCN(C2CCCCC2)CC1 (centres undefined) | 12 | 27 | 4 | 0.7 | 1 | 0.9
COCCCNC(=O)c1ccccc1NS(=O)(=O)c1ccc(C)cc1 | 74* | 32 | 12 | 0.7 | -14 | 0.3
O=C(CSc1nnc(-c2ccncc2)n1C1CCCCC1)Nc1cccc(O)c1 | 45 | 46 | -41 | 0.5 | 41 | 0.5
Cc1cc(C)c2c3c(sc2n1)C(=O)N(Cc1ccccc1)CC(=O)N3 | 30 | 10 | -3 | 0.9 | 2 | 0.7
O=C(c1ccc(Br)o1)N1CCN(C/C=C/c2ccccc2)CC1 | 65* | 63* | -11 | 0.4 | 14 | 0.4
Cc1cc2nc(CCN(C(=S)NCC(C)C)C3CCCC3)[nH]c2cc1C | 39 | 43 | 8 | 0.6 | -7 | 0.6
COc1ccc(C2=CSC3=C(C(=O)c4cccc(S(=O)(=O)N(C)C)c4)CCN23)cc1 | 86* | 64* | -13 | 0.4 | 12 | 0.1
COc1ccc(-n2c(-c3ccccc3)cc3c2CCCC3=O)cc1 | 76* | 26 | 6 | 0.7 | -3 | 0.2
CCOc1cccc2cc(C(=O)N3CCc4ccccc4C3)c(=O)oc12 | 68* | -146 | 6 | 2.5* | -5 | 0.3
CCCCCOC(=O)Cn1c(SCC(=O)Nc2ccccc2)nc2c1c(=O)[nH]c(=O)n2C | 24 | 22 | -1 | 0.8 | 1 | 0.8
O=S1(=O)CC(NCc2ccccc2)C(Nc2ccccc2)C1 (centres undefined) | 86* | 37 | -1 | 0.6 | 3 | 0.1
CC(C)n1c(-c2ccco2)csc1=Nc1cccnc1 | 65* | 60* | 17 | 0.4 | -12 | 0.4
N#Cc1nc(-c2ccccc2F)oc1NCCc1ccccc1 | 36 | 46 | 18 | 0.5 | -16 | 0.6
C=CCNc1nc(NCc2ccccc2)c(C#N)c2c1CN(C)CC2 | 12 | 38 | 14 | 0.6 | -14 | 0.9
CCOC(=O)c1sc(NC(=O)Nc2ccc(Cl)cc2)cc1C | 42 | 18 | -92 | 0.8 | 92* | 0.6
Oc1ccc(-c2nc3cnccn3c2Nc2ccc3c(c2)OCCO3)cc1 | 98* | 96* | 5 | 0 | -3 | 0
CN(C)S(=O)(=O)Oc1ccsc1C(=O)Nc1ccccc1Cl | 79* | 66* | 17 | 0.3 | -15 | 0.2
COc1ccc2c(c1OC)C(=O)OC2C1c2c(cc3c(c2OC)OCO3)CCN1C (centres undefined) | 89* | 89* | . | 0.1 | . | 0.1
Cc1ccc(-n2c(=O)[nH]cc(C(=O)Nc3ccc4c(c3)OCO4)c2=O)cc1C | -16 | -38 | . | 1.4 | . | 1.2
CC(C)CNC(=O)c1ccccc1NC(=O)CN(c1ccc2c(c1)OCCO2)S(C)(=O)=O | 35 | 93* | 7 | 0.1 | -13 | 0.7
COc1cccc(C(=O)NC(=S)Nc2ccc3c4c(cccc24)CC3)c1 | -2 | -97 | 3 | 2* | 1 | 1
Cc1c(NC(=O)Nc2ccc(Cl)c(Cl)c2)c(=O)n(-c2ccccc2)n1C | 13 | 3 | . | 1 | . | 0.9
CCc1nc(C)cn1S(=O)(=O)c1cc(Cl)c(OC)cc1Cl | 43 | -8 | 9 | 1.1 | -9 | 0.6
CCc1nc2ccccc2c(C(=O)OCC(=O)Nc2ccc(S(=O)(=O)N3CCOCC3)cc2)c1C | -2 | 54* | . | 0.5 | . | 1
